From PubChem BioAssay (NCATS)
Records with an inconclusive call do not appear. A call without a number means that no potency is given here. Active and inactive are the calls of the source. Calls come from the whole dose curve; as a rule, active = well fitted inhibition curve with a large enough effect; inconclusive = small, poorly fitted or top-dose-only effect; inactive = no such curve, though single readings can be large or run the other way.

Legend:
[1] = test system: Zika virus NS2B-NS3 protease (unlinked complex); assay: Primary screen GU Rhodamine qHTS for Zika virus inhibitors: Unlinked NS2B-NS3 protease assay (AID 1347159); note: nearly all actives have a fitted effect of over 60% in size; note: potency is the fitted concentration of half-maximal effect
Outline: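 Percent inhibition came from the 15-min rise in Rhodamine110 fluorescence (1.5 microM substrate, ~15% conversion), normalized to no-inhibitor and no-enzyme wells and Hill-fitted. Unlinked protease, 25 nM, pH 8.0 Tris buffer; compounds up to 114 microM, 15-min preincubation.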

[2] = test system: Zika virus NS2B-NS3 protease (linked construct); assay: Primary screen NINDS Rhodamine qHTS for Zika virus inhibitors (AID 1347160); note: nearly all actives have a fitted effect of over 55% in size
Outline: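 Rhodamine110-peptide cleavage (1.5 µM substrate) by 25 nM linked NS2B-NS3 enzyme at pH 8.0 (Tris, Tween 20), after 15 min RT preincubation with compounds; 15-min fluorescence change normalized to controls and Hill-fitted.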

[3] = Tertiary RLuc qRT-PCR qHTS assay for Zika virus inhibitors (AID 1347169); note: top concentration of the series differs between compounds; nearly all actives have a fitted effect of over 55% in size
Outline: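 Orthogonal cell-based infection assay using recombinant ZIKV-RLuc (Cambodian) in Vero cells; compound added prior to virus at MOI 1-2. Incubation lasts 48-72 hrs at 37 degrees C before live-cell Renilla substrate is added and luminescence measured.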

Row | Compound | Potency [1] | Potency [2] | Potency [3]
1 | O=C(CNC(=O)c1cccc(C(F)(F)F)c1)N[C@@H]1CCN(Cc2ccc(Cl)cc2)C1 | inactive | inactive | –
2 | CCCC(CCC)C(=O)Nc1ccn([C@@H]2O[C@H](CO)[C@@H](O)C2(F)F)c(=O)n1 | inactive | inactive | –
3 | CC(C)C[C@@H](C(=O)N[C@@H](Cc1ccc(OCc2ccccc2)cc1)C(=O)NC(C)(C)C)N(C)Cc1ccc(C(C)(C)C)cc1 | inactive | inactive | –
4 | CC1(NC(=O)c2ccc(C#Cc3cccc(F)c3)cn2)COC1 | inactive | inactive | –
5 | COc1cc2c(cc1NS(=O)(=O)c1ccc(Br)cc1C)n(C)c(=O)n2C | inactive | inactive | –
6 | CC1(CO)CC2C(O)C3=C(CC(C)(O)C2C1)C(=O)OC3 (centres undefined) | inactive | inactive | –
7 | CCC/C=C\C=C/CCc1cc(O)c([C@@H]2O[C@H](CO)[C@@H](O)[C@H](O)[C@H]2O)c(O)c1C(=O)OC | inactive | inactive | –
8 | CCN1CCN(Cc2ccc(NC(=O)c3ccc(C)c(Oc4ccnc5[nH]ccc45)c3)cc2C(F)(F)F)CC1 | inactive | inactive | –
9 | CN(C)N(C)C(=O)[C@@]1(Cc2ccccc2)CCCN(C(=O)[C@@H](Cc2c[nH]c3ccccc23)NC(=O)C(C)(C)N)C1 | inactive | inactive | –
10 | C/C1=C\[C@@H](C)C[C@@H](C)[C@@H](Cc2cnco2)OC(=O)/C(C)=C/[C@@H](C)C[C@@H](C)[C@@H](Cc2cnco2)OC1=O | inactive | inactive | –
11 | NC(=O)c1cnc(N[C@@H]2CCCC[C@H]2N)nc1Nc1cccc(-n2nccn2)c1 | inactive | inactive | –
12 | C=C1C(=O)O[C@@H]2[C@H]1CC[C@H](C)[C@]1(CCC(=O)O1)C2(C)O (some centres undefined) | inactive | inactive | –
13 | COC1C=C(C)C(O)(CO)C2(C)CCCC(C)(C)C12 (centres undefined) | inactive | inactive | –
14 | O=C(NCCCN1CCOCC1)c1cnn2c(-c3ccccc3)cc(-c3ccccc3)nc12 | inactive | inactive | –
15 | O=c1cc(NCCCN[C@@H]2CCOc3c(Br)cc(Br)cc32)[nH]c2ccsc12 | inactive | inactive | –
16 | O=C(Nc1ccc2[nH]nc(-c3ccncc3)c2c1)[C@@H]1CCN(CC(=O)N2CCN(c3ccc(-c4ncccn4)cc3)CC2)C1 | inactive | inactive | –
17 | Cc1ccc(N2CCN(S(=O)(=O)N3CCCCC3)CC2)c(C)c1 | inactive | inactive | –
18 | O=C(Nc1nnc(-c2ccc3c(c2)OCCO3)o1)C1CCCCC1 | inactive | inactive | –
19 | Nc1nc2c(s1)CCN(Cc1ccc(Cl)cc1)CC2 | inactive | inactive | –
20 | CCNC1(C(N)=O)CCN(c2ncnc3c2nc(-c2ccccc2Cl)n3-c2ccc(Cl)cc2)CC1 | inactive | inactive | –

Row | Compound | Potency [1] | Potency [2] | Potency [3]
21 | CCC(C)C(=O)O[C@H]1[C@@H](OC(=O)c2ccoc2)C[C@](C)(O)[C@]23OC(C)(C)[C@H](C[C@H](OC(=O)c4ccoc4)[C@]12COC(C)=O)[C@H]3OC(C)=O (some centres undefined) | inactive | inactive | –
22 | C=C1C(=O)O[C@@H]2C=C(COC(C)=O)CC/C=C(\CO)CC[C@@H]12 | inactive | inactive | –
23 | O=C1Nc2nc(-c3c(O)cccc3OCC3CC3)cc([C@@H]3CCCNC3)c2CO1 | inactive | inactive | –
24 | O=C(c1ccc(F)cc1)N1CCCC(c2nc(-c3ccc(F)cc3)no2)C1 (centres undefined) | inactive | inactive | –
25 | C=C1C(=O)O[C@@H]2C3=C(C)CCC[C@]3(C)CC[C@@]12O | inactive | inactive | –
26 | C=C[C@]1(C)C[C@H](O)[C@H]2C(=C)C(=O)O[C@@H]2[C@H]1C(=C)CO | inactive | inactive | –
27 | Cc1ccnc(NC(=O)C(C)c2cccc(C(=O)c3ccccc3)c2)c1 (centres undefined) | inactive | inactive | –
28 | Cc1cc2ncc(C(=O)NCC(C)(C)NCC(=O)N3CCC[C@H]3C#N)cn2n1 | – | inactive | –
29 | C=C1C(=O)O[C@H]2CC(=C)[C@H]3CC[C@@](C)(O)[C@@H]3CC12 (some centres undefined) | 11.2 µM (active) | inactive | inactive
30 | C=C1C(=O)O[C@@H]2C[C@H](C)[C@@H]3CC(=O)C(C)=C3C[C@H]12 | inactive | inactive | –
31 | O=C(NCc1ccccc1)c1ccc2c(=O)n(-c3cccc(C(F)(F)F)c3)c(=S)[nH]c2c1 | – | inactive | –
32 | Cc1ccc(C)c(NC(=O)[C@@H]2CCCN2S(=O)(=O)c2cccc3cccnc23)c1 | – | inactive | –
33 | CN1CC[C@@H](c2c(O)cc(O)c3c(=O)cc(-c4ccc(C(F)(F)F)cc4Cl)oc23)[C@@H]1CO | inactive | inactive | –
34 | Cc1cc2c(cc1N1C(=O)c3cccc4c(CCCO)ccc(c34)C1=O)n(C)c(=O)n2C | – | inactive | –
35 | Cc1ccccc1CN1CCn2c1nc1c(c2=O)CN(Cc2ccccc2)CC1 | inactive | inactive | –
36 | COC1CC/C=C(\C)C(=O)Nc2cc(O)cc(c2)CC(C)CC(OC)C(O)C(C)/C=C(\C)C1OC(N)=O (centres undefined) | inactive | inactive | –
37 | C=C1[C@H]2CC[C@H](C(=O)O)[C@@]23CC[C@H](C3)C1(C)C | inactive | inactive | –
38 | Nc1ncnc2c1nc(Cl)n2C1OC2COP(=O)(O)OC2C1O (centres undefined) | – | inactive | –
39 | CCC(C)CC(=O)OC1C(=O)C(CO)=CC(O)C1C(C)C (centres undefined) | inactive | inactive | –
